Structures can show the parent of a compound that is named as a salt. ± gives the standard deviation of the averaged measurements.
Experiments:
Assay in all cases: growth (OD600 after 10 h); higher = more growth (less inhibition)
[1] = tested on: E. coli TESEC Alr+ wild-type control; settings: compound 0.1 mM; raw OD600 reference: median of DMSO wells 0.241, cell-free background 0.041
Description: (§1)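 TESEC Mtb Alr E. coli, or the Alr+ wild-type control, in 384-well plates with Prestwick library compounds at 0.1 mM and 1% DMSO, across arabinose induction levels of 1E3 to 1E7 nM. Growth is read as OD600 after 10 h at 37 °C in triplicate biological replicates.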

E. coli TESEC Mtb Alr [2] = settings: compound 0.1 mM
Description: as §1

E. coli TESEC Mtb Asd = settings: compound 0.1 mM
Description: (§2)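 TESEC E. coli strains in which the native enzyme is deleted and replaced by arabinose-inducible Mtb Asd, DapB, CysH or TrpD, each grown in its selective medium. Strains were screened against the Prestwick library at 0.1 mM and 1% DMSO in 384-well format at low and high arabinose induction. Growth is read as OD600 after 10 h in triplicate.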

E. coli TESEC Mtb DapB = settings: compound 0.1 mM
Description: as §2

[3] = tested on: E. coli TESEC Alr+ wild-type control; settings: compound 0.1 mM; raw OD600 reference: median of DMSO wells 0.49, cell-free background 0.052
Description: (§3)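 TESEC Mtb Alr E. coli (ΔaraC ΔtolC ΔentC Δalr ΔdadX, arabinose-inducible Mtb Alr) or the Alr+ wild-type control strain, grown in defined M9-fructose medium without D-alanine in 96-well plates with Prestwick library compounds at 0.1 mM and 1% DMSO. Low Alr induction is 0.1 µM arabinose and high induction is 10 mM arabinose.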

E. coli TESEC Mtb Alr [4] = settings: compound 0.1 mM; remark: listed apart in the source
Description: as §3

[5] = arabinose 1000 nM, raw OD600 reference: median of DMSO wells 0.294, cell-free background 0.041
[6] = arabinose 10000 nM, raw OD600 reference: median of DMSO wells 0.264, cell-free background 0.041
[7] = arabinose 100000 nM, raw OD600 reference: median of DMSO wells 0.201, cell-free background 0.041
[8] = arabinose 1000000 nM, raw OD600 reference: median of DMSO wells 0.193, cell-free background 0.041
[9] = arabinose 10000000 nM, raw OD600 reference: median of DMSO wells 0.146, cell-free background 0.041
[10] = arabinose induction (level): High, raw OD600 reference: median of DMSO wells 0.331, cell-free background 0.041
[11] = arabinose induction (level): Low, raw OD600 reference: median of DMSO wells 0.417, cell-free background 0.041
[12] = arabinose induction (level): High, raw OD600 reference: median of DMSO wells […], cell-free background 0.041
[13] = arabinose induction (level): Low, raw OD600 reference: median of DMSO wells 0.227, cell-free background 0.041
[14] = arabinose 100 nM, raw OD600 reference: median of DMSO wells 0.413, cell-free background 0.052
[15] = arabinose 10000000 nM, raw OD600 reference: median of DMSO wells […], cell-free background 0.052

Compound | growth [1] | growth (E. coli TESEC Mtb Alr [2]; [5]) | growth (E. coli TESEC Mtb Alr [2]; [6]) | growth (E. coli TESEC Mtb Alr [2]; [7]) | growth (E. coli TESEC Mtb Alr [2]; [8]) | growth (E. coli TESEC Mtb Alr [2]; [9]) | growth (E. coli TESEC Mtb Asd; [10]) | growth (E. coli TESEC Mtb Asd; [11]) | growth (E. coli TESEC Mtb DapB; [12]) | growth (E. coli TESEC Mtb DapB; [13]) | growth [3] | growth (E. coli TESEC Mtb Alr [4]; [14]) | growth (E. coli TESEC Mtb Alr [4]; [15])
O=C(O)c1cc(/N=N/c2ccc(S(=O)(=O)Nc3ccccn3)cc2)ccc1O [Sulfasalazine] | 0.274 ± 0.0048 | 0.308 ± 0.0065 | 0.254 ± 0.0054 | 0.193 ± 0.018 | 0.169 ± 0.011 | 0.131 ± 0.0032 | 0.314 ± 0.065 | 0.363 ± 0.054 | 0.207 ± 0.018 | 0.231 ± 0.03 | 0.473 ± 0.032 | 0.431 ± 0.0053 | 0.349 ± 0.017
CC(C)NC(=N)NC(=N)Nc1ccc(Cl)cc1 [Proguanil hydrochloride] | 0.216 ± 0.0044 | 0.261 ± 0.006 | 0.275 ± 0.0087 | 0.176 ± 0.013 | 0.143 ± 0.0015 | 0.142 ± 0.0028 | 0.216 ± 0.048 | 0.31 ± 0.068 | 0.207 ± 0.03 | 0.244 ± 0.016 | 0.475 ± 0.012 | 0.422 ± 0.009 | 0.345 ± 0.019
NC(=O)NC1NC(=O)NC1=O (configuration not stated) [Allantoin] | 0.253 ± 0.015 | 0.281 ± 0.017 | 0.258 ± 0.0083 | 0.244 ± 0.0082 | 0.173 ± 0.0071 | 0.142 ± 0.0025 | 0.375 ± 0.027 | 0.424 ± 0.028 | 0.192 ± 0.0069 | 0.276 ± 0.1 | 0.438 ± 0.049 | 0.41 ± 0.011 | 0.28 ± 0.14
CO[C@@]1(NC(=O)CSCC#N)C(=O)N2C(C(=O)O)=C(CSc3nnnn3C)CS[C@@H]21 [Cefmetazole sodium salt] | 0.0393 ± 0.0013 | 0.0392 ± 0.0012 | 0.0395 ± 0.00076 | 0.0392 ± 0.0027 | 0.03973 ± 5.8e-05 | 0.03957 ± 0.00025 | 0.0524 ± 0.0042 | 0.0557 ± 0.0072 | 0.0493 ± 0.0012 | 0.0513 ± 0.0023 | 0.0516 ± 0.012 | 0.0461 ± 0.00055 | 0.0549 ± 0.0037
Cc1cc(NC(=O)C2=C(O)c3ccccc3S(=O)(=O)N2C)no1 [Isoxicam] | 0.25 ± 0.0032 | 0.255 ± 0.038 | 0.26 ± 0.0052 | 0.184 ± 0.033 | 0.184 ± 0.0038 | 0.135 ± 0.0033 | 0.252 ± 0.022 | 0.395 ± 0.081 | 0.199 ± 0.0028 | 0.216 ± 0.034 | 0.47 ± 0.018 | 0.412 ± 0.015 | 0.299 ± 0.037
NC(=O)c1cnccn1 [Pyrazinamide] | 0.244 ± 0.0055 | 0.284 ± 0.01 | 0.267 ± 0.0063 | 0.208 ± 0.03 | 0.185 ± 0.007 | 0.14 ± 0.0018 | 0.289 ± 0.057 | 0.382 ± 0.11 | 0.195 ± 0.029 | 0.209 ± 0.019 | 0.538 ± 0.071 | 0.421 ± 0.013 | 0.366 ± 0.015
c1coc(CNc2ncnc3nc[nH]c23)c1 [6-Furfurylaminopurine] | 0.252 ± 0.0041 | 0.29 ± 0.014 | 0.252 ± 0.0053 | 0.209 ± 0.027 | 0.181 ± 0.0069 | 0.138 ± 0.0046 | 0.341 ± 0.068 | 0.43 ± 0.043 | 0.209 ± 0.011 | 0.221 ± 0.024 | 0.44 ± 0.022 | 0.405 ± 0.0075 | 0.365 ± 0.0057
Cn1c(NCCN(CCO)CCCc2ccc([N+](=O)[O-])cc2)cc(=O)n(C)c1=O [Nifekalant] | 0.241 ± 0.011 | 0.301 ± 0.0034 | 0.248 ± 0.003 | 0.168 ± 0.0095 | 0.144 ± 0.0052 | 0.145 ± 0.002 | 0.179 ± 0.017 | 0.428 ± 0.057 | 0.2 ± 0.033 | 0.258 ± 0.013 | 0.534 ± 0.067 | 0.4 ± 0.015 | 0.298 ± 0.02
C[C@]12C=CC(=O)C=C1CC[C@H]1[C@@H]3C[C@@H](O)[C@](O)(C(=O)CO)[C@@]3(C)C[C@H](O)[C@@]12F [Triamcinolone] | 0.222 ± 0.0077 | 0.256 ± 0.033 | 0.266 ± 0.0064 | 0.157 ± 0.014 | 0.142 ± 0.0088 | 0.127 ± 0.0023 | 0.222 ± 0.011 | 0.452 ± 0.014 | 0.191 ± 0.014 | 0.229 ± 0.022 | 0.451 ± 0.037 | 0.4315 ± 0.0037 | 0.306 ± 0.03
O=C1[C@H](CC[C@H](O)c2ccc(F)cc2)[C@@H](c2ccc(O)cc2)N1c1ccc(F)cc1 [Ezetimibe] | 0.0438 ± 0.00074 | 0.0482 ± 0.0028 | 0.046 ± 0.00091 | 0.0462 ± 0.0037 | 0.0477 ± 0.004 | 0.0501 ± 0.0032 | 0.101 ± 0.082 | 0.0479 ± 0.0012 | 0.0503 ± 0.003 | 0.04873 ± 0.00038 | 0.0525 ± 0.0014 | 0.0636 ± 0.0051 | 0.061 ± 0.01
CC(C)(C)NC[C@@H](O)COc1cccc2c1CCCC2=O [(+) -Levobunolol hydrochloride] | 0.226 ± 0.012 | 0.291 ± 0.0069 | 0.267 ± 0.007 | 0.18 ± 0.0047 | 0.182 ± 0.0049 | 0.136 ± 0.003 | 0.459 ± 0.021 | 0.467 ± 0.022 | 0.205 ± 0.021 | 0.224 ± 0.017 | 0.546 ± 0.077 | 0.412 ± 0.012 | 0.339 ± 0.013
Nc1ccc(/N=N/c2ccccc2)c(N)n1 [Phenazopyridine hydrochloride] | 0.152 ± 0.0064 | 0.172 ± 0.0075 | 0.251 ± 0.0051 | 0.144 ± 0.0084 | 0.184 ± 0.0075 | 0.16 ± 0.009 | 0.255 ± 0.039 | 0.22 ± 0.016 | 0.196 ± 0.01 | 0.189 ± 0.022 | 0.405 ± 0.014 | 0.414 ± 0.0063 | 0.301 ± 0.021
CCCCNc1ccc(C(=O)OCCOCCOCCOCCOCCOCCOCCOCCOCCOC)cc1 [Benzonatate] | 0.241 ± 0.0078 | 0.279 ± 0.0063 | 0.252 ± 0.011 | 0.217 ± 0.0091 | 0.148 ± 0.006 | 0.157 ± 0.0052 | 0.245 ± 0.012 | 0.405 ± 0.0093 | 0.17 ± 0.017 | 0.206 ± 0.036 | 0.444 ± 0.033 | 0.407 ± 0.012 | 0.264 ± 0.12
N[C@@H](Cc1ccc(O)c(O)c1)C(=O)O [Levodopa] | 0.229 ± 0.0045 | 0.275 ± 0.015 | 0.267 ± 0.015 | 0.199 ± 0.028 | 0.178 ± 0.0063 | 0.138 ± 0.0042 | 0.383 ± 0.026 | 0.455 ± 0.0078 | 0.195 ± 0.0078 | 0.209 ± 0.013 | 0.489 ± 0.052 | 0.413 ± 0.013 | 0.354 ± 0.018

Source: the supplement of paper PMC9262897, “Low-cost anti-mycobacterial drug discovery using engineered E. coli” (Nature Communications, 2022)
